We go through five molecules from PubChem BioAssay (EPA / NIEHS).

Records with an inconclusive call do not appear. The source made the active and inactive calls. Rule for the calls, unless noted: active = hit-call score of the fitted dose curve at least 0.9, where 1 is the maximum; inactive = score below 0.9.

Assay [1] has as its target Myc proto-oncogene protein (Homo sapiens) (UniProt P01106). Nature of the assay: ATG_Myc_CIS: Attagene CIS-FACTORIAL HepG2 Assay for human Myelocytomatosis (Myc) Proto-Oncogene Transcription Factor (AID 2282990). As to conditions: HepG2, Attagene cis-reporter transcription factor activity; actives raise or lower the signal. Summed up: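 Cells of the HepG2 human liver line bear multiple cis-driven reporter transcription units. Reporter mRNA after 24 h exposure is reverse-transcribed, amplified, labelled and resolved by capillary electrophoresis, with gain- or loss-of-signal fitting relative to DMSO.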

Assay [2] can be described thus: ATG_NRF2_ARE_CIS: Attagene CIS-FACTORIAL HepG2 Assay for human Nuclear Factor Erythroid 2 Related Factor 2 (NFR2) response to Antioxidant Response Elements (ARE) (AID 2282992).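 For AC50: reporter mRNA level measured by RT-PCR and capillary electrophoresis fluorescence.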 The conditions noted are these: HepG2 Attagene ARE/NRF2 reporter, transcription factor activity; actives raise or lower the signal. An outline of the steps: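 Endogenous transcription factor activity in human liver HepG2 cells is tracked via a cis-element-driven reporter within a multiplexed set. mRNA induction is read by RT-PCR and capillary electrophoresis after 24 h, with DMSO as baseline.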

The nature of assay [3]: ATG_Oct_MLP_CIS: Attagene CIS-FACTORIAL HepG2 Assay for human Octamer-Binding Transcription Factor (Oct) (AID 2282993). As to conditions: HepG2 Attagene cis-factorial Oct reporter, mRNA; actives raise or lower the signal. An outline of the steps: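 HepG2 cells transiently transfected with cis-element-driven reporter transcription units (endogenous TF activity); 24 h compound exposure. Reporter mRNA quantified by RT-PCR, 6-FAM labelling, HpaI digestion and capillary electrophoresis; bidirectional fit versus DMSO baseline.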

In assay [4] the target is Cellular tumor antigen p53 (Homo sapiens) (UniProt P04637). Nature of the assay: ATG_p53_CIS: Attagene CIS-FACTORIAL HepG2 Assay for human p53 Transcription Factor (AID 2282994). As to conditions: HepG2 p53 cis-element reporter, Attagene mRNA; actives raise or lower the signal. An outline of the steps:
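Steps: transfect HepG2 with multiplexed cis reporter constructs; dose chemicals 24 h; extract RNA, reverse-transcribe, PCR-amplify reporter sequences; FAM-label, HpaI-digest, resolve fragments by CE. Activity fitted both directions relative to DMSO.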

Assay [5] concerns the target Retinoic acid receptor alpha (Homo sapiens) (UniProt P10276). Nature of the assay: ATG_RARa_TRANS: Attagene TRANS-FACTORIAL HepG2 Assay for human Retinoic Acid Receptor alpha (RARa) (AID 2283005; active = hit-call score of the fitted dose curve at least 0.9, where 1 is the maximum). Summed up:
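Reporter transcripts, measured by RT-PCR with fluorescent labeling and capillary electrophoresis after 24 h dosing, reflect activity of an exogenous human RARa–GAL4 fusion in transiently transfected HepG2. Fitted for increase relative to DMSO.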

Assay [6] has as its target Peroxisome proliferator-activated receptor gamma (Homo sapiens) (UniProt P37231). The experiment in a line: ATG_PPARg_TRANS: Attagene TRANS-FACTORIAL HepG2 Assay for human Peroxisome Proliferator-activated Receptor-gamma (PPARg) (AID 2283007; active = hit-call score of the fitted dose curve at least 0.9, where 1 is the maximum). An outline of the steps: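 After 24 h of chemical exposure, transfected HepG2 cells carrying PPARγ-Gal4 chimera reporter constructs are lysed for RNA. Reporter transcripts are measured by RT-PCR and capillary electrophoresis with fluorescent labelling, and gain of signal is fitted versus DMSO.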

For assay [7], the target named is Nuclear receptor subfamily 1 group I member 2 (Homo sapiens) (UniProt O75469). The experiment in a line: ATG_PXR_TRANS: Attagene TRANS-FACTORIAL HepG2 Assay for human Pregnane X Receptor (PXR) (AID 2283008; active = hit-call score of the fitted dose curve at least 0.9, where 1 is the maximum). Summed up: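 HepG2 transfected (FuGene 6) with GAL4-UAS reporter units + PXR-Gal4 chimera; dosed 24 h. Total RNA → oligo(dT) RT → PCR → 6-FAM primer extension → HpaI cut → CE. Gain-of-signal vs DMSO.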

Assay [8] is described as follows: ATG_NF_kB_CIS: Attagene CIS-FACTORIAL HepG2 Assay for human Nuclear Factor Kappa B (NF-kB) (AID 2282991). The conditions noted are these: HepG2 Attagene cis-factorial NF-kB reporter mRNA; actives raise or lower the signal. An outline of the steps:
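Readout is reporter transcript level, gain or loss versus DMSO, measured 24 h post-dose via RT-PCR, fluorescent labelling and capillary electrophoresis. Human HepG2 liver cells carried transiently transfected CIS reporter constructs reflecting endogenous factors.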

The target in assay [9] is human Peroxisome Proliferator-activated Receptor alpha (PPARa), PPARA (gene 5465) (UniProt Q07869). Nature of the assay: ATG_PPARa_TRANS: Attagene TRANS-FACTORIAL HepG2 Assay for human Peroxisome Proliferator-activated Receptor alpha (PPARa) (AID 2283001; active = hit-call score of the fitted dose curve at least 0.9, where 1 is the maximum). An outline of the steps: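 Reporter transcripts quantified by RT-PCR plus capillary electrophoresis after 24 h treatment, fitted upward relative to DMSO. Cells: human HepG2 transiently carrying multiple GAL4-UAS reporter units driven by NR-Gal4 chimeras.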

The target of assay [10] is human RAR-related Orphan Receptor gamma (RORg), RORC (gene 6097) (UniProt P51449). The experiment in a line: ATG_RORg_TRANS: Attagene TRANS-FACTORIAL HepG2 Assay for human RAR-related Orphan Receptor gamma (RORg) (AID 2283011; active = hit-call score of the fitted dose curve at least 0.9, where 1 is the maximum). Summed up: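 HepG2 cells transiently transfected with GAL4-UAS reporter units and chimeric RORg-Gal4 construct; after 24 h chemical exposure, reporter mRNA measured by RT-PCR with fluorescent capillary electrophoresis, gain of signal fitted against DMSO.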

Assay [11] addresses Retinoic acid receptor RXR-alpha (Homo sapiens) (UniProt P19793). Nature of the assay: ATG_RXRa_TRANS: Attagene TRANS-FACTORIAL HepG2 Assay for human Retinoid X Receptor alpha (RXRa) (AID 2283012; active = hit-call score of the fitted dose curve at least 0.9, where 1 is the maximum). An outline of the steps: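 TRANS format reporting activity of exogenous RXRa-Gal4 chimera in transiently transfected HepG2, 24 h exposure. Reporter transcripts quantified by RT-PCR with capillary electrophoresis, with gain of signal scored relative to DMSO.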

Assay [12] is described as follows: BSK_3C_TissueFactor: BioMAP Diversity Plus: 3C Assay for Tissue Factor Biomarker Activity (AID 2282997). The conditions noted are these: BioMAP 3C HUVEC, tissue factor biomarker readout; actives raise or lower the signal. An outline of the steps: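 Tissue Factor measured by ELISA, 24 h after treatment of primary HUVEC in the BioMAP 3C setting.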
The nature of assay [13]: BSK_3C_uPAR: BioMAP Diversity Plus: 3C Assay for Urokinase-type plasminogen activator receptor (uPAR) Biomarker Activity (AID 2282998). As to conditions: BioMAP 3C HUVEC, uPAR biomarker ELISA; actives raise or lower the signal. An outline of the steps: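 Primary human umbilical vein endothelial cells, 3C system; surface uPAR measured by ELISA 24 h after dosing. Cytotoxicity via SRB total protein in parallel cultures; bidirectional fit against DMSO.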
For orientation: In an ELISA, binding on a coated surface is turned into a signal by an enzyme label.

A short description of assay [14]: BSK_3C_VCAM1: BioMAP Diversity Plus: 3C Assay for Vascular cell adhesion molecule 1 (VCAM1) Biomarker Activity (AID 2282999). The conditions noted are these: BioMAP 3C HUVEC, VCAM1 ELISA, cytokine-stimulated; actives raise or lower the signal. Summed up: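 Activity fitted in both directions relative to DMSO, with ELISA measurement of the surface marker on primary HUVEC (3C) at 24 h post-treatment; parallel SRB staining (0.1% SRB, TCA-fixed, 560 nm) flagged overt cytotoxicity.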

A short description of assay [15]: BSK_4H_Eotaxin3: BioMAP Diversity Plus: 4H Assay for Eotaxin 3 Biomarker Activity (AID 2283000).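 For outcome: CCL26 protein level quantified by ELISA in parallel with SRB cytotoxicity check.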 The conditions noted are these: primary human endothelial cells (HUVEC); actives raise or lower the signal. An outline of the steps: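 Eotaxin-3 (CCL26) levels were measured by ELISA in HUVEC primary cultures 24 h post-dosing. Gain or loss of signal was fitted in both directions, with DMSO serving as baseline and negative control.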

Assay [16] deals with human Peroxisome Proliferator-activated Receptor delta (PPARd), PPARD (gene 5467) (UniProt Q03181). The experiment in a line: ATG_PPARd_TRANS: Attagene TRANS-FACTORIAL HepG2 Assay for human Peroxisome Proliferator-activated Receptor delta (PPARd) (AID 2283002; active = hit-call score of the fitted dose curve at least 0.9, where 1 is the maximum). An outline of the steps: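 Cell-based TRANS reporter: HepG2, transient MRTU transfection, 24 h exposure. Readout = reporter mRNA (RT-PCR/CE, 6-FAM). Gain-of-signal fit vs DMSO control.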

Read-out in assay [17]: Intercellular Adhesion Molecule 1 (ICAM1), ICAM1 (gene 3383)
The experiment in a line: BSK_3C_ICAM1: BioMAP Diversity Plus: 3C Assay for Intercellular Adhesion Molecule 1 (ICAM1) Biomarker Activity (AID 2283003). As to conditions: primary human endothelial cells (HUVEC); actives raise or lower the signal. An outline of the steps: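 ELISA readout of ICAM1 in human umbilical vein endothelial cells in the 3C system, taken 24 h post-dose. Gain or loss of signal versus DMSO was fitted in both directions, with SRB total-protein staining run in parallel.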

Assay [18] in a line: BSK_3C_Proliferation: Cell Proliferation Assessment in the BioMAP Diversity Plus: 3C Assay (AID 2283006).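 For AC50: potency may reflect either rise or fall in cell number versus DMSO.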 The conditions noted are these: primary human endothelial cells (HUVEC). An outline of the steps:
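Proliferation as total protein: sulforhodamine B (0.1%) stain of TCA-fixed subconfluent human umbilical vein endothelial cells, absorbance 560 nm, 48 h after dosing. Activity fitted in both directions against DMSO baseline.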

Assay [19] has as its target human RAR-related Orphan Receptor beta (RORb), RORB (gene 6096) (UniProt Q92753). Nature of the assay: ATG_RORb_TRANS: Attagene TRANS-FACTORIAL HepG2 Assay for human RAR-related Orphan Receptor beta (RORb) (AID 2283010; active = hit-call score of the fitted dose curve at least 0.9, where 1 is the maximum). Summed up: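 Read-out is reporter mRNA induction, quantified by RT-PCR with fluorescent capillary electrophoresis, 24 h post-dose in transiently transfected HepG2 expressing exogenous NR-Gal4 chimera. Activity fitted upward versus DMSO.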

The target of assay [20] is human Retinoic Acid Receptor gamma (RARg), RARG (gene 5916) (UniProt P13631). The experiment in a line: ATG_RARg_TRANS: Attagene TRANS-FACTORIAL HepG2 Assay for human Retinoic Acid Receptor gamma (RARg) (AID 2283009; active = hit-call score of the fitted dose curve at least 0.9, where 1 is the maximum). An outline of the steps: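 Transactivation of exogenous RARg-Gal4 fusion measured as reporter transcript induction after 24 h in transfected HepG2 cells. RNA reverse-transcribed, amplified, fluorescently labeled and resolved by capillary electrophoresis; increase relative to DMSO.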

Sequence of Myc proto-oncogene protein (Homo sapiens) (P01106 whole entry, looked up): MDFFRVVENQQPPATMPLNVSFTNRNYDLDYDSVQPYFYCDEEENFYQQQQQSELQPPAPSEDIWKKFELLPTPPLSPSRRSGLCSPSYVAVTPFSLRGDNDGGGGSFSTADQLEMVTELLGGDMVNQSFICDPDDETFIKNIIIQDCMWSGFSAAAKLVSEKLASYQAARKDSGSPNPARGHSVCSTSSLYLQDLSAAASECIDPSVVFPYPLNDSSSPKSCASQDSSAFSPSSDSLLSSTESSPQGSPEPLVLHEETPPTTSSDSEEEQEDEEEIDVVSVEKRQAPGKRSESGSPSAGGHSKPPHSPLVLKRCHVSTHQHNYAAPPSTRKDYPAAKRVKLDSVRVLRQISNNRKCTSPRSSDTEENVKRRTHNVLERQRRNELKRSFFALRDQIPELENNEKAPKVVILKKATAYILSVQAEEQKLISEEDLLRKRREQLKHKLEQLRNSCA
Sequence of Nuclear receptor subfamily 1 group I member 2 (Homo sapiens) (O75469 whole entry, looked up, the tested form may be a part): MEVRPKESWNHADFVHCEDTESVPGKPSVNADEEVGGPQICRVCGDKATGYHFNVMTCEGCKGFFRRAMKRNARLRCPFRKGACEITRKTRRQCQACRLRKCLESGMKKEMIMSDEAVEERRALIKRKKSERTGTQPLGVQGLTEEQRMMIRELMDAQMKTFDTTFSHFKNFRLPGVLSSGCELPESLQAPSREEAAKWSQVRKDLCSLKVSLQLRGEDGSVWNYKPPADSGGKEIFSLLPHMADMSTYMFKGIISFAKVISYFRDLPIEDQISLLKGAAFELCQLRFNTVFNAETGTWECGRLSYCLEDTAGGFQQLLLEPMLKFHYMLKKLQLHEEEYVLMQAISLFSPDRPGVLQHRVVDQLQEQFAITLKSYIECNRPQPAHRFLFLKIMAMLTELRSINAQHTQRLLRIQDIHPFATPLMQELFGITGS
Sequence of Cellular tumor antigen p53 (Homo sapiens) (P04637 whole entry, looked up, the tested form may be a part): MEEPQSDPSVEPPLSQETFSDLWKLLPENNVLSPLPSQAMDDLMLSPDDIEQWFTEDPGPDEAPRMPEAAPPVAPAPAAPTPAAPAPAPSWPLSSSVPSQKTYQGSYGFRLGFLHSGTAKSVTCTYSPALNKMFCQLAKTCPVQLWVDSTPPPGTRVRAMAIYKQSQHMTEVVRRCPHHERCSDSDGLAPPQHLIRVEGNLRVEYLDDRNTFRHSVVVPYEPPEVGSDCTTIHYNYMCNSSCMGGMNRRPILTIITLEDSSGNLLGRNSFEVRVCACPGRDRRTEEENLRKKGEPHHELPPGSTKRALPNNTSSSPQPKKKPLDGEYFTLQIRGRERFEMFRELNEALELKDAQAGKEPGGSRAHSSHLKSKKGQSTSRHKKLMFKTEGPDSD
Sequence of Retinoic acid receptor RXR-alpha (Homo sapiens) (P19793 whole entry, looked up, the tested form may be a part): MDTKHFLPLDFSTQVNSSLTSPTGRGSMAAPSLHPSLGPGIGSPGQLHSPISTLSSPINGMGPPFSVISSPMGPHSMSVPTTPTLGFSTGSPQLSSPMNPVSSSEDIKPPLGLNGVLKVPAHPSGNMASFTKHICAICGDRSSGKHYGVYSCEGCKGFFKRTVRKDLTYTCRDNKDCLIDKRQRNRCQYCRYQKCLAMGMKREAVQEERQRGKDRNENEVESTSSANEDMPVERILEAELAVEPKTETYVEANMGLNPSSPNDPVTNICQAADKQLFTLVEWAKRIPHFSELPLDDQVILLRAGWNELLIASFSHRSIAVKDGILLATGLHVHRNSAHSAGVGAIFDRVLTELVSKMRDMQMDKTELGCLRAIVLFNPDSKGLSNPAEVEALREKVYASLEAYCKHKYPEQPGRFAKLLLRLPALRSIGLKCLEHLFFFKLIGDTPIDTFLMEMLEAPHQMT
Sequence of human Peroxisome Proliferator-activated Receptor delta (PPARd), PPARD (gene 5467) (Q03181 whole entry, looked up): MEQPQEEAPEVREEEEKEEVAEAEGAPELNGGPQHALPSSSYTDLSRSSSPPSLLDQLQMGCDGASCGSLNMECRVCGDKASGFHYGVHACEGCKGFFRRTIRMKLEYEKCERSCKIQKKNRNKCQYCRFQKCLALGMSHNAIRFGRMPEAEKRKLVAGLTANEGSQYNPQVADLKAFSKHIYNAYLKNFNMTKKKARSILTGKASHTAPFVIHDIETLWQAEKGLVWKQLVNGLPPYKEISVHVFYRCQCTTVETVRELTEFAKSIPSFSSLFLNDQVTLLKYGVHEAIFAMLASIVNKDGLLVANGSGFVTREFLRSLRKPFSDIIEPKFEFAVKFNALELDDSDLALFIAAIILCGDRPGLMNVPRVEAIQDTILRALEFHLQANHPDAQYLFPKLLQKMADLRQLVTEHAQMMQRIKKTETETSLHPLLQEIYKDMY
Sequence of Peroxisome proliferator-activated receptor gamma (Homo sapiens) (P37231 whole entry, looked up, the tested form may be a part): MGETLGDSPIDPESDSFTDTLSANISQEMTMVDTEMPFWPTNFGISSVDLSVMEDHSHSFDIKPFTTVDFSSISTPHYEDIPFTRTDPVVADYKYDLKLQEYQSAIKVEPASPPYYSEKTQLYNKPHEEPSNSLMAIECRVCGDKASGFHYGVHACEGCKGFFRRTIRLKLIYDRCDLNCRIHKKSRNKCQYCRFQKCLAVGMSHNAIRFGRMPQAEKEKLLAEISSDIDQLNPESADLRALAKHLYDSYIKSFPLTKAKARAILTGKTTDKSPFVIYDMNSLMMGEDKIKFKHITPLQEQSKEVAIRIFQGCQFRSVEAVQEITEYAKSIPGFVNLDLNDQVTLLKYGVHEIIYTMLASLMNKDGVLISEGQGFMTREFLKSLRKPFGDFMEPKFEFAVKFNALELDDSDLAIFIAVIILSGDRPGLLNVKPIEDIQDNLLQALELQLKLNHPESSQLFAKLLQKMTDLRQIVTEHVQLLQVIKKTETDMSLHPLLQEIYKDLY
Sequence of human Peroxisome Proliferator-activated Receptor alpha (PPARa), PPARA (gene 5465) (Q07869 whole entry, looked up, the tested form may be a part): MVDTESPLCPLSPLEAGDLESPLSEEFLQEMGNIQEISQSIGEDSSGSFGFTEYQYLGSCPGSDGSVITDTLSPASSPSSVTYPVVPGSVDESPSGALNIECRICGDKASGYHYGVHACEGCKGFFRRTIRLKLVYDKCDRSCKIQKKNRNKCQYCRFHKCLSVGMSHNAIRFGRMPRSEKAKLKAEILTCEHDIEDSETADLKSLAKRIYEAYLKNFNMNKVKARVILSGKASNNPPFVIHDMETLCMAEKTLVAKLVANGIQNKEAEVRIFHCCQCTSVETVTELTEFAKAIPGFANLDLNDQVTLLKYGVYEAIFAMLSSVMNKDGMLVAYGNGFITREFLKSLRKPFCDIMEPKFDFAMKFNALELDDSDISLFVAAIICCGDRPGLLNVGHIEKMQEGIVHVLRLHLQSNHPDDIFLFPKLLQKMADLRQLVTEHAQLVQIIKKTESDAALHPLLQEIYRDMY
Sequence of human RAR-related Orphan Receptor beta (RORb), RORB (gene 6096) (Q92753 whole entry, looked up, the tested form may be a part): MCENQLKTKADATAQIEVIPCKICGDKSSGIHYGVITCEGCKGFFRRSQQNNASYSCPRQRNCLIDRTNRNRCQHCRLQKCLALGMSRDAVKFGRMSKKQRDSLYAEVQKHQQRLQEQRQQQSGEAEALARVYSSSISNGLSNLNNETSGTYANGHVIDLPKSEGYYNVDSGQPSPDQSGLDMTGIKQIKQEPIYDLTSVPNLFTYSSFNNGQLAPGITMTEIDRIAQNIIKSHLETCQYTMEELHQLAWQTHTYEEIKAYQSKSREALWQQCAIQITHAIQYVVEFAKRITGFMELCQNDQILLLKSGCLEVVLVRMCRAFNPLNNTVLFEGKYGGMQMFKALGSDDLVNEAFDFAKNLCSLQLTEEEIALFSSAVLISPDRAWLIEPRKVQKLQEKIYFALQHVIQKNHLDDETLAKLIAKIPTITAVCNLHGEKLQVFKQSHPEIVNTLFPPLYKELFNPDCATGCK
Sequence of human RAR-related Orphan Receptor gamma (RORg), RORC (gene 6097) (P51449 whole entry, looked up, the tested form may be a part): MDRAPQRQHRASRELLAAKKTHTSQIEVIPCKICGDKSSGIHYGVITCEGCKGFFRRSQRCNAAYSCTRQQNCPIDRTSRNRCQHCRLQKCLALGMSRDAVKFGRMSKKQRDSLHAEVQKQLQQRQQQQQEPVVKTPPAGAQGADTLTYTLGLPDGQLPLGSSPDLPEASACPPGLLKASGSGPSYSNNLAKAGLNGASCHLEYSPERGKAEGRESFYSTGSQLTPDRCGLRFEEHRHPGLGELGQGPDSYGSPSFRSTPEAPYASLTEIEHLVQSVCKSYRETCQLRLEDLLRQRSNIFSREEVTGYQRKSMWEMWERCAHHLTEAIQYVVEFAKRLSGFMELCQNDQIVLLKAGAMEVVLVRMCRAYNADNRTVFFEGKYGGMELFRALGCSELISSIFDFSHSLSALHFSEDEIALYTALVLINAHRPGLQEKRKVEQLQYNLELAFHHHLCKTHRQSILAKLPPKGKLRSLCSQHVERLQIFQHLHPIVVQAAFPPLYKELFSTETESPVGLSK
Sequence of Retinoic acid receptor alpha (Homo sapiens) (P10276 whole entry, looked up, the tested form may be a part): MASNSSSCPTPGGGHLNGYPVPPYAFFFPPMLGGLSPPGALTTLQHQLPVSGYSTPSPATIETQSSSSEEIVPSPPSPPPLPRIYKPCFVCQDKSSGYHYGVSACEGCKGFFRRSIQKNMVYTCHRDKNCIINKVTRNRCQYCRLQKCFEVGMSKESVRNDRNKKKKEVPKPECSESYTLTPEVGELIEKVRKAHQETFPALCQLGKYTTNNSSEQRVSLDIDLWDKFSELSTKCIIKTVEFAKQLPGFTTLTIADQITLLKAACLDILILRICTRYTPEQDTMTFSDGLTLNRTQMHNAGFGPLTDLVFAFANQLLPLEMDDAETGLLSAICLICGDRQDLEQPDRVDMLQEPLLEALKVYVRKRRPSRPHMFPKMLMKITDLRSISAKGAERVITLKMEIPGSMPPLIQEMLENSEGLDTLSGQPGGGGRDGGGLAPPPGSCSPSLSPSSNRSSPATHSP

For `CN(C)P(=O)(N(C)C)N(C)C`, the result in [1], in [2], in assay [3], in assay [4], in assay [5] and in [6] was inactive. For the same molecule, the call in [7] was inactive.
In the case of `CC1CN1P(=O)(N1CC1C)N1CC1C` (configuration not stated), the molecule was classed as inactive in assay [1], in [8], in [2], in assay [3], in [9] and in [6]. Moreover, the molecule was classed as inactive in assay [7], in assay [10] and in assay [11].
For `ClC1(Cl)C2(Cl)C3(Cl)C4(Cl)C(Cl)(Cl)C5(Cl)C3(Cl)C1(Cl)C5(Cl)C24Cl` (configuration not stated), the molecule was called inactive in assay [1], in assay [2], in assay [3], in assay [4], in assay [12] and in [13]. Also, the result in assay [14], in assay [15], in assay [16], in assay [17], in assay [18] and in assay [7] was inactive. Also, in assay [19], the outcome was inactive.
One may read the AC50 as the midpoint of the concentration-response curve, whichever way the signal moves. Consider `CCCCC(CC)CO[N+](=O)[O-]` (configuration not stated), for which the outcome in assay [1], in assay [3], in assay [4], in [13], in assay [14] and in [16] was inactive. The outcome in assay [17], in assay [7], in [10] and in assay [11] was inactive. Moreover, the AC50 was 167 µM (active) in [2], 28.6 µM (active) in [12], 30.4 µM (active) in assay [15] and 30.8 µM (active) in assay [18].
Turning to `CC(=O)C=C(C)C`, the molecule was classed as inactive in [1], in assay [8], in [2], in [3], in assay [9] and in [7]. The outcome in assay [20], in [19] and in assay [11] was inactive.
